Assay results published in PubChem BioAssay AID639 (Emory University Molecular Libraries Screening Center, 2007).
The whole screen tested about 86,000 compounds, of which about 1,200 (1.4%) were called active. The list comes from a sample in which actives are over-represented; it also holds similar structures and randomly drawn compounds. Values without a mark were called inactive. Cut-off read from the data, not from the text of the source: active = activity above about 200%; inactive = the rest.

target: Estrogen receptor (Homo sapiens) (UniProt P03372); test: ERα coactivator recruitment potentiators – biochemical, TR-FRET, ERα LBD, low estradiol, primary screen (AID 639); details: TR-FRET ERalpha-LBD/SRC-Cy5 coactivator binding, 2 h; at 25.6 µM; stronger effect = higher value; 100 = basal binding, no effect;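 note: binding measured in presence of low estradiol as agonist stimulus; 0% = peptide alone without receptor and 100% = receptor with peptide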
Sequence (P03372 whole entry, looked up, the tested form may be a part): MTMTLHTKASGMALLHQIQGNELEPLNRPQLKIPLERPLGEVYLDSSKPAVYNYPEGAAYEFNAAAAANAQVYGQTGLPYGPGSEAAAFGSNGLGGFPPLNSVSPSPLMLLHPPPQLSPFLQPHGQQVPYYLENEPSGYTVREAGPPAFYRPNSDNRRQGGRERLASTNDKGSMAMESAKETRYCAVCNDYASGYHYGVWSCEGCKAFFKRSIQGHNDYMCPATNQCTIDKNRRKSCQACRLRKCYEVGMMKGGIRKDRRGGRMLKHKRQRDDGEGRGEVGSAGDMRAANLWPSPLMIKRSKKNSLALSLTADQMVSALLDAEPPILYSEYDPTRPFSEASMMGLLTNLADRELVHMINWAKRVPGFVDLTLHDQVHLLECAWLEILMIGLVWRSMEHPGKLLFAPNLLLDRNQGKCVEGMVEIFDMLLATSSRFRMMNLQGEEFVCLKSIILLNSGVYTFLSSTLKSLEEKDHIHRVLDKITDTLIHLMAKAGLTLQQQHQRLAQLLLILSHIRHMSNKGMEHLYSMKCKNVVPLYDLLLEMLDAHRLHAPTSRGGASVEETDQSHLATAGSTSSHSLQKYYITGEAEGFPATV

First: CCc1nnc(NC(=O)CSc2nc3ccccc3c(=O)n2CCCOC)s1
Second: CCN(CC(=O)Nc1ccccc1OC)C(=O)Cn1cnc2ccccc2c1=O
The coactivator binding (% of control) of the first is higher: 102% for the first, 97.9% for the second.

Compared with `CCOC(=O)c1c(N=CN(C)C)c(C#N)c2n1CCCC2`, `CCOC(=O)c1ccc2c(c1)nc(C)n2CC` is lower in coactivator binding (% of control): 111% for the first, 89.8% for the second.

Going from `COc1ccc(NC(=O)CSc2nnc(-c3cccs3)n2Cc2ccco2)cc1OC` to `COc1cc(Cl)c(C)cc1NC(=O)CSc1nnc(-c2cccnc2)n1Cc1ccco1`, the coactivator binding (% of control) falls from 95.3% to 90.9%.

First: COC(=O)c1ccc(NC(=O)C23CC4CC(C2)CC(n2cnc(Cl)n2)(C4)C3)cc1
Second: O=C(NCCc1ccc(Cl)cc1)C1CC(=O)N(C2CCCCC2)C1 (stereo unspecified)
The coactivator binding (% of control) of the first is lower: 101% for the first, 133% for the second.

Going from `Cc1cccc(N(C(=O)c2ccc(CN3CCOCC3)o2)C(C(=O)NC2CCCCC2)c2ccc(F)cc2)c1` (stereo unspecified) to `O=C(Cn1nnc(-c2ccc(CN3CCOCC3)cc2)n1)NC1CCCCC1`, the coactivator binding (% of control) rises from 114% to 123%.

Going from `O=C(CSc1nnc(-c2ccc(NS(=O)(=O)c3ccccc3)cc2)o1)NCC1CCCO1` (stereo unspecified) to `CCn1c(SCC(=O)NCC2CCCO2)nc2cc(S(=O)(=O)N3CCCCC3)ccc21` (stereo unspecified), the coactivator binding (% of control) falls from 103% to 88.2%.

First: CC1Cc2ccccc2N1C(=O)c1cc2sccc2n1Cc1ccccc1 (stereo unspecified)
Second: CC1Cc2ccccc2N1C(=O)CSc1nc2ccccc2o1 (stereo unspecified)
The coactivator binding (% of control) of the first is higher: 200% for the first, 111% for the second.

Going from `Cc1c(-c2ccccc2)nc(N)c(C#N)c1-c1cccs1` to `CCc1c(-c2ccccc2)nc(N)c(C#N)c1-c1cccs1`, the coactivator binding (% of control) falls from 155% to 95.7%.

Going from `O=C(c1cc2c(s1)CCC2)N1CCN(c2ccccc2)CC1` to `COc1ccc(N2CCN(Cc3ccc(Br)s3)CC2)cc1`, the coactivator binding (% of control) rises from 19.5% to 108%.

Going from `CCCNC(=S)N1CCC(NC(=O)C23CC4CC(CC(C4)C2)C3)CC1` to `CC(C)OCCCNC(=O)C1CC(=O)N(C2CCCCCCC2)C1` (stereo unspecified), the coactivator binding (% of control) falls from 108% to 80.7%.

Going from `CCOc1ccc(-c2nnn(CC(=O)N3CCN(c4ccc(OC)cc4)CC3)n2)cc1OCC` to `CCOc1cc(-c2cc(-c3ccc(OC)cc3)nc(N)c2C#N)ccc1O`, the coactivator binding (% of control) rises from 87.8% to 146%.

First: COc1ccc(N(CC(=O)NC2CCCCC2)C(=O)CNC(=O)c2ccco2)c(OC)c1
Second: Cc1cc(NC(=O)CCC(=O)N(CC(=O)NCC2CCCO2)c2ccccc2C)no1 (stereo unspecified)
The coactivator binding (% of control) of the first is higher: 113% for the first, 101% for the second.

First: O=C(Nc1nncs1)c1cccc(S(=O)(=O)N2CCCCC2)c1
Second: Cc1cccc(OCCCC(=O)Nc2ccc(S(=O)(=O)N3CCCC3)cc2)c1
The coactivator binding (% of control) of the first is lower: 91.9% for the first, 94.6% for the second.

First: CSc1nnc2c(n1)OC(c1cn(C)c3ccccc13)N(C(C)=O)c1ccccc1-2 (stereo unspecified)
Second: CCC(=O)Nc1nc2ccccc2n1Cc1ccccc1C
The coactivator binding (% of control) of the first is higher: 120% for the first, 117% for the second.

Compared with `COCCCNC(=O)CN1CCN(Cc2ccccc2Cl)C1=O`, `CCOc1cc2[nH]c(=S)n(Cc3ccc(C(=O)NCCOC)cc3)c(=O)c2cc1OCC` is higher in coactivator binding (% of control): 107% for the first, 163% for the second.

Compared with `CCOc1ccc(N=C2NC(=O)S/C2=C\c2ccc(O)cc2)cc1`, `Cc1ccc(S(=O)(=O)Oc2ccc(/C=N/NC(=O)c3c(Cl)cnn3C)cc2)cc1` is lower in coactivator binding (% of control): 179% for the first, 106% for the second.

First: C/C(=N\NC(=O)c1ccc(C)cc1)C1C(=O)c2ccccc2C1=O
Second: Cc1ccc(-n2nc3cc(Cl)c(NC(=O)c4ccco4)cc3n2)cc1
The coactivator binding (% of control) of the first is lower: 71.8% for the first, 112% for the second.

Going from `Cc1cccc(-n2nc3c(c2NC(=O)c2ccc(Br)o2)CSC3)c1C` to `COc1cc(OC)c(NC(=O)c2ccc(Br)o2)cc1Cl`, the coactivator binding (% of control) falls from 129% to 112%.

Compared with `CC(C)(C)n1nnnc1C(c1ccc(Cl)cc1)N1CCSCC1` (stereo unspecified), `COc1ccc(C(c2nnnn2C2CCCCC2)N2CCN(c3ccccc3F)CC2)cc1` (stereo unspecified) is lower in coactivator binding (% of control): 105% for the first, 87.6% for the second.

Compared with `C#CCN(N(C)c1ncc(C(F)(F)F)cc1Cl)S(=O)(=O)c1ccc2ccccc2c1`, `O=C(CN1CCCCC1)N1c2ccccc2Sc2ccc(C(F)(F)F)cc21` is lower in coactivator binding (% of control): 165% for the first, 113% for the second.

First: c1ccc(CCn2nnnc2CN2CCN(C3CCCC3)CC2)cc1
Second: O=S(=O)(NC1CCCCC1)c1ccc(F)c2ccccc12
The coactivator binding (% of control) of the first is higher: 110% for the first, 91.4% for the second.

Compared with `Cc1cc(C)n(-c2nc(O)cc(=O)[nH]2)n1`, `Cc1cc(C)c2nc(N3CCCC3)c(C#N)cc2c1` is lower in coactivator binding (% of control): 103% for the first, 101% for the second.

Going from `COC(=O)c1cc(OC)ccc1-c1ccc(OC)cc1` to `COc1ccc(-c2ccc(-c3noc(-c4ccncc4)n3)c(OC)n2)cc1`, the coactivator binding (% of control) falls from 117% to 107%.

Going from `COc1cc(-c2nc(-c3ccncc3)no2)cc(OC)c1OC` to `c1ccc(-c2noc(-c3cccs3)n2)nc1`, the coactivator binding (% of control) rises from 87.6% to 118%.

Compared with `O=C(CO/N=C/c1ccccc1O)NNC(=O)c1ccccc1Cl`, `O=C(Cn1cnc2ccccc2c1=O)NCC1COc2ccccc2O1` (stereo unspecified) is higher in coactivator binding (% of control): 102% for the first, 104% for the second.

`OC(COc1ccc2ccccc2c1)Cn1cncn1` (stereo unspecified) and `N#CCSc1nc2ccccc2c(=O)n1-c1ccccc1` are the same in coactivator binding (% of control): 100% for the first, 100% for the second.

First: Cc1cc(C)c2c(n1)nn1c(N3CCN(c4cccc(Cl)c4)CC3)cc(C)nc21
Second: Cc1cccc2cc(C#N)c(N3CCCC3)nc12
The coactivator binding (% of control) of the first is higher: 169% for the first, 109% for the second.

First: Cc1cc(Cl)c(S(=O)(=O)N(C)C)cc1OCC(N)=O
Second: CO/N=C(/CS(=O)(=O)c1ccc(Br)cc1)c1ccc(OC)cc1
The coactivator binding (% of control) of the first is higher: 103% for the first, 94.8% for the second.

First: O=C1/C(=C/c2cccs2)CCc2ccccc21
Second: O=c1c2ccccc2nc2n1C1(CCCCC1)Cc1ccccc1-2
The coactivator binding (% of control) of the first is lower: 66.3% for the first, 109% for the second.

Going from `O=C(OC1CCCCC1=O)c1cccc(S(=O)(=O)NCc2ccccc2)c1` (stereo unspecified) to `CC(=O)c1cccc(NC(=O)C2CCCN2S(=O)(=O)c2cccc3nsnc23)c1` (stereo unspecified), the coactivator binding (% of control) falls from 96.6% to 87.3%.

First: COC(=O)c1nc2ccccc2s1
Second: NC(=O)c1sc2nc3c(c(-c4ccccc4)c2c1N)CCC3
The coactivator binding (% of control) of the first is higher: 116% for the first, 80.3% for the second.

Going from `CC1(C)C2CCC13CS(=O)(=O)NC3C2` (stereo unspecified) to `CCC(C)(C(=O)NC1CCCCC1)N(C)C(=O)c1ccc2c(c1)OCO2` (stereo unspecified), the coactivator binding (% of control) rises from 96.5% to 107%.

First: CCOC(=O)c1cc2cc(-c3c(C(=O)OCC)oc4cc(O)cc(O)c4c3=O)ccc2o1
Second: CCN1CCN(Cc2c(O)ccc3c(=O)c(-c4ccc(OC)c(OC)c4)c(C(F)(F)F)oc23)CC1
The coactivator binding (% of control) of the first is lower: 72.5% for the first, 109% for the second.

First: COc1ccc(C2CC(c3cccs3)=Nc3ccccc3S2)cc1OC (stereo unspecified)
Second: CCS(=O)(=O)c1ccc2oc(SCC(=O)N3c4ccccc4CC3C)nc2c1 (stereo unspecified)
The coactivator binding (% of control) of the first is lower: 94.7% for the first, 98% for the second.

Compared with `CC(C)C[C@@H](N)c1nnc(SCC(=O)c2ccc(Cl)cc2)o1`, `CC(C)c1nc(-c2ccccn2)no1` is higher in coactivator binding (% of control): 100% for the first, 105% for the second.

First: Cc1cccc(NC(=O)c2sc3nc4c(c(-c5ccco5)c3c2N)CCC4)c1
Second: COCCNC(=O)C(c1ccc(C)o1)N(Cc1cccs1)C(=O)c1snc(C(N)=O)c1N (stereo unspecified)
The coactivator binding (% of control) of the first is lower: 104% for the first, 117% for the second.

With `COc1ccccc1NC(=O)CSc1nc2sc(C)c(C)c2c(=O)n1Cc1ccco1` the coactivator binding (% of control) was 225% (active).
With `Cc1ccc2cc(C#N)c(SCC(=O)NCC3CCCO3)nc2c1C` (stereo unspecified) the coactivator binding (% of control) was 240% [fluorescence artefact?] (active).
For `CSc1nc(N)c(C#N)c(-c2ccccc2Cl)c1C#N`, the coactivator binding (% of control) was 214% [fluorescence artefact?] (active).
For `COc1ccc(C(=O)Cn2nnc(-c3ccc(N4CCOCC4)cc3)n2)cc1OC`, the coactivator binding (% of control) was 240% (active).
In the case of `CSc1nnc2c(n1)OC(c1ccsc1)N(C(C)=O)c1ccccc1-2` (stereo unspecified), the coactivator binding (% of control) is reported as 348% (active).
`Cc1cc(C)nc(-n2nc(C)cc2NC(=O)c2ccc(Br)o2)n1` was tested, and the coactivator binding (% of control) was 427% (active).
With `c1ccc(C(c2ccccc2)N2CCN(Cc3nnnn3C3CCCCC3)CC2)cc1` the coactivator binding (% of control) was 209% [fluorescence artefact?] (active).
In the case of `CCSc1nc(-c2ccc(OC)cc2)cc(-c2ccc(OC)cc2)c1C#N`, the coactivator binding (% of control) is reported as 371% [fluorescence artefact?] (active).
With `CCOc1nc(-c2ccc(OC)cc2)ccc1-c1noc(-c2cc(OC)c(OC)c(OC)c2)n1` the coactivator binding (% of control) was 239% (active).
For `C/C(O)=C\c1nc(=O)c2c(C)cc(C)nc2n1-c1ccccc1`, the coactivator binding (% of control) was 297% [fluorescence artefact?] (active).
For `CC(=O)c1ccc(S(=O)(=O)N2CCN(c3nc4c(C)c(C)ccc4cc3C#N)CC2)cc1`, the coactivator binding (% of control) was 225% [fluorescence artefact?] (active).
For `Nn1cnnc1N/N=C/c1cc([N+](=O)[O-])c(Cl)cc1Cl`, the coactivator binding (% of control) was 600% [fluorescence artefact?] (active).
`Cc1ccc(Cn2c(NC(=O)c3ccco3)nc3ccccc32)cc1` was tested, and the coactivator binding (% of control) was 316% (active).
In the case of `O=c1c(-c2ccc3c(c2)OCCO3)c(C(F)(F)F)oc2cc(O)cc(O)c12`, the coactivator binding (% of control) is reported as 346% [fluorescence artefact?] (active).
With `CC(=O)Nc1ccc(NC(=O)c2sc3nc4c(c(-c5ccc(C)cc5)c3c2N)CCC4)cc1` the coactivator binding (% of control) was 1100% [fluorescence artefact?] (active).
For `O=C(NCCCN1CCCCCC1)C1CC(=O)N(C2CCCC2)C1` (stereo unspecified), the coactivator binding (% of control) was 688% [fluorescence artefact?] (active).
In the case of `CCC(C(=O)NC1CCCC1)N(C(=O)c1snc(C(N)=O)c1N)c1ccc2c(c1)OCCO2` (stereo unspecified), the coactivator binding (% of control) is reported as 244% [fluorescence artefact?] (active).
With `CC1Cc2ccccc2N1C(=O)CSc1nnc(-c2ccc(S(=O)(=O)N3CCCCC3)cc2)o1` (stereo unspecified) the coactivator binding (% of control) was 304% (active).
With `O=C(Oc1ccc(-c2nc(-c3ccccn3)no2)cc1)c1ccccc1` the coactivator binding (% of control) was 210% (active).
